The list is not random: actives were taken first. Their share in the collection is about 4.7%.
D1 agonist = human D1 receptor agonism | P21728 | HEK293 T-REx D1 cells, calcium flux, agonist mode | activation, % at 2 µM | hit rate 1% among 360,000 | AID 504660
Target sequence (P21728 whole entry, looked up): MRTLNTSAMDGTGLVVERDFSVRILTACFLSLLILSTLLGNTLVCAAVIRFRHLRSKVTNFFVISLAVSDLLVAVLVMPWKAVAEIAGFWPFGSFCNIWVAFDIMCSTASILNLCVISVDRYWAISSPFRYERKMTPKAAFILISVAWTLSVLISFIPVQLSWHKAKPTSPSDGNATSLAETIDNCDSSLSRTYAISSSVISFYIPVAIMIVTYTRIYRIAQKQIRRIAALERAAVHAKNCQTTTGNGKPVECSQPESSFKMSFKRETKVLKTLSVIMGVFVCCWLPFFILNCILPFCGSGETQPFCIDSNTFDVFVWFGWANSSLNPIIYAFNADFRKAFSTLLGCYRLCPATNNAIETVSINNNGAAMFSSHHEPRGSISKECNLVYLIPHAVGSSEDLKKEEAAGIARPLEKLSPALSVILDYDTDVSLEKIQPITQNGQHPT
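Inducible HEK293 T-REx D1 cells, force-coupled to calcium signalling, were plated at 4000 cells/well with tetracycline and held overnight at 30 C. After no-wash calcium dye loading, compound-evoked calcium rise over 180 s flagged agonists.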
D1 antagonist = antagonists of human D1 dopamine receptor; P21728; HEK293 TREx D1 cells, calcium flux, dopamine EC80; hits give low values; activity change, negative = inhibition, % at 10 µM; hit rate 3.2% among 360,000; in the data active = activity change below about -30%
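Using tetracycline-induced force-coupled D1 Hek293 cells and a calcium dye, signals were followed for 180 s after compound, then for 180 s after EC80 dopamine, to detect inhibitors.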
TRHR enhancer = allosteric enhancers of human TRH receptor. TRHR cells, fluo-8 calcium fluorescence, EC20 TRH enhancement. enhancement, % at 2 µM. hit rate 0.66% among 360,000. AID 493056; in the data active = enhancement above about 30%
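TRHR-expressing cells loaded with fluo-8 calcium dye were read kinetically (ex 480/em 530) during compound addition, then stimulated with an EC20 of TRH (10 nM final). Enhancement of the Gq-mediated intracellular calcium response was scored.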
D1 potentiator = enhances dopamine response at the human D1 receptor; P21728; HEK293 TREx D1 cells, calcium flux, dopamine EC20 potentiation; potentiation, % at 10 µM; hit rate 0.036% among 360,000; AID 504651; in the data active = potentiation above about 30%
TRHR agonist = agonists of human TRH receptor | P34981 | activation, % at 2 µM | TRHR cells, calcium flux fluo-8, FDSS agonist mode | hit rate 0.18% among 360,000
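TRHR-expressing cells loaded with fluo-8 calcium dye; 23 nL library compound pin-transferred, kinetic FDSS fluorescence (Ex 480/Em 530) recorded about 180 s for agonist-induced calcium release, before a 10 nM TRH EC20 addition for potentiator mode.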
Large screens that a line does not name were inactive. Rule as the data show it, unless noted: active = activation above about 30%; inactive = the rest.

CCOc1ccccc1NC(=O)C1CCCN(S(=O)(=O)c2ccc(-n3cnnn3)cc2)C1 (stereo unspecified)	none
COc1cc(/C=C2\SC(=O)N(CC(=O)Nc3ccccc3F)C2=O)cc(Cl)c1O	D1 agonist 130, TRHR agonist 101
CCn1c(-c2ccccc2)c[nH]c1=S	none
CC1CCCC(C)N1NC(=O)c1cccc(S(=O)(=O)N2CCc3ccccc32)c1 (stereo unspecified)	none
O=C(CN1CCN(c2cccc(C(F)(F)F)c2)CC1)NCc1ccccc1	D1 antagonist -45
CCCCN(Cc1cc2cc(C)ccc2[nH]c1=O)C(=O)c1ccccn1	TRHR enhancer 30
N#Cc1nc(Nc2ccc(-c3ccccc3)cc2)nc(NC2CCCC2)n1	none
Cc1ccc(S(=O)(=O)NNC(=O)Nc2ccc(C)c(C)c2)c(C)c1	D1 antagonist -35
COc1ccc(C(=O)C2CCCN(Cc3ccc(NC(C)=O)cc3)C2)cc1OC (stereo unspecified)	D1 antagonist -33.0
Cc1ccc(-c2nnc3ccccc3c2C(=O)Nc2ccccc2F)cc1	none
CC(C)(C)NCC(O)COc1ccccc1C1CCCC1 (stereo unspecified)	D1 agonist 31
Cc1ccccc1N=Nc1c(O)n(C)c2ccccc12	D1 antagonist -39.0
CC1(C)CC(=O)C(CO)=C(c2cccc3ccccc23)C1=O	none (no result: D1 antagonist)
O=Cc1cc([N+](=O)[O-])ccc1N1CCOCC1	D1 antagonist -39.0
Cc1ccc(-n2ccnc2SCC(=O)c2c(N)n(C3CC3)c(=O)[nH]c2=O)cc1C	none (no result: D1 potentiator)
Cc1cccc(OC(C)C(=O)Nc2nc(-c3ccncc3)cs2)c1 (stereo unspecified)	none
O=C(NCc1cccc2ccsc12)c1cccs1	none
Cc1cc(Cl)c(OCCOCCN2CCN(C)CC2)c(Br)c1	none
COc1ccc(-n2nc(C(=O)N(C)C)nc2-c2ccccc2)cc1	none
O=C1C=CC(=O)N1c1cccc(-c2ccccc2)c1	D1 antagonist -42.6
CC(NC(=O)COC(=O)C1CC2CCCC(C1)C2=O)c1ccccc1 (stereo unspecified)	none
COc1ccc(Cl)cc1NS(=O)(=O)c1c(C)[nH]c(C)c1C(=O)N1CCCCC1	none
COc1ccc(OC)c(C(=O)c2coc3ccc(O)cc23)c1	TRHR enhancer 40
Cc1ccc2c(CC(=O)Nc3ccc(F)c(S(=O)(=O)N4CCOCC4)c3)coc2c1	none
CCOc1ccc(C2C(C(=O)Nc3ccccc3)=C(C)Nc3nc(-c4ccccc4)nn32)cc1OC (stereo unspecified)	none
COc1ccc(/C=C(/NC(=O)c2ccco2)C(=O)N2CCCCCC2)cc1OC	D1 agonist 36
COc1ccc(/C=C2\CCC(C3CCCC3)C2=O)cc1Cn1cccn1 (stereo unspecified)	none
O=C(CN1C(=O)NC2(CCCCC2)C1=O)N1CCN(S(=O)(=O)c2ccc(F)c(F)c2F)CC1	none
CCCCCCCCOC(=O)C[N+](C)(C)C/C=C(/C)Cl	none
Cc1cc(C(=O)N2CCCC(C(=O)c3ccc(Cl)cc3C)C2)no1 (stereo unspecified)	D1 antagonist -35
COc1ccc(C(=O)Nc2nc(-c3ccc(Br)cc3)ns2)cc1	none
O=C(COC(=O)c1cccc(S(=O)(=O)N2CCN(c3ccccc3)CC2)c1)NCC1CCCO1 (stereo unspecified)	D1 antagonist -34
CCC(C)NCCCOc1c(C)cc(C)cc1Br (stereo unspecified)	D1 agonist 32.2
Cc1cccc(OCC(=O)N/N=C\c2cn(C)c3ccccc23)c1	D1 antagonist -34.1
Cc1ccc(CN=c2c([N+](=O)[O-])nn(-c3cccc(Cl)c3)n2O)cc1	D1 antagonist -33.6
COc1ccccc1CNC(=O)c1cc(C)nc2ccccc12	D1 antagonist -31
N#C/C(=C\c1ccc(Sc2ccccc2)o1)c1nc2ccccc2[nH]1	none
Cn1c(=O)oc2cc(S(=O)(=O)N3CCC(C(=O)N4CCN(c5cccc(Cl)c5)CC4)CC3)ccc21	D1 antagonist -31
COc1ccc(Br)c(C(=O)N(C)CC(=O)Nc2ccc(N3CCOCC3)cc2)c1	D1 antagonist -51
Cc1ccc(Cn2nc(C)c(C(=O)NCC(c3cccs3)N3CCOCC3)c2Cl)cc1 (stereo unspecified)	none

Screening data as filed in PubChem.
